In the supplement of paper PMC11732987, “Enantioselective OTUD7B fragment discovery through chemoproteomics screening and high-throughput optimisation” (Communications Chemistry, 2025):

Columns and labels:
Assay in all cases: log2 ratio of Biotin-Ahx-Ub-VS probe labelling (fragment/DMSO); higher = less target engagement (more negative = stronger competition), active = hit call of the paper (q ≤ 0.05, log2 ratio ≤ -1)
Details in all cases: compound concentration: 200 uM; treatment time: 3 h
[1] = target: T1, USP19 (UniProt O94966)
T1 sequence (whole entry): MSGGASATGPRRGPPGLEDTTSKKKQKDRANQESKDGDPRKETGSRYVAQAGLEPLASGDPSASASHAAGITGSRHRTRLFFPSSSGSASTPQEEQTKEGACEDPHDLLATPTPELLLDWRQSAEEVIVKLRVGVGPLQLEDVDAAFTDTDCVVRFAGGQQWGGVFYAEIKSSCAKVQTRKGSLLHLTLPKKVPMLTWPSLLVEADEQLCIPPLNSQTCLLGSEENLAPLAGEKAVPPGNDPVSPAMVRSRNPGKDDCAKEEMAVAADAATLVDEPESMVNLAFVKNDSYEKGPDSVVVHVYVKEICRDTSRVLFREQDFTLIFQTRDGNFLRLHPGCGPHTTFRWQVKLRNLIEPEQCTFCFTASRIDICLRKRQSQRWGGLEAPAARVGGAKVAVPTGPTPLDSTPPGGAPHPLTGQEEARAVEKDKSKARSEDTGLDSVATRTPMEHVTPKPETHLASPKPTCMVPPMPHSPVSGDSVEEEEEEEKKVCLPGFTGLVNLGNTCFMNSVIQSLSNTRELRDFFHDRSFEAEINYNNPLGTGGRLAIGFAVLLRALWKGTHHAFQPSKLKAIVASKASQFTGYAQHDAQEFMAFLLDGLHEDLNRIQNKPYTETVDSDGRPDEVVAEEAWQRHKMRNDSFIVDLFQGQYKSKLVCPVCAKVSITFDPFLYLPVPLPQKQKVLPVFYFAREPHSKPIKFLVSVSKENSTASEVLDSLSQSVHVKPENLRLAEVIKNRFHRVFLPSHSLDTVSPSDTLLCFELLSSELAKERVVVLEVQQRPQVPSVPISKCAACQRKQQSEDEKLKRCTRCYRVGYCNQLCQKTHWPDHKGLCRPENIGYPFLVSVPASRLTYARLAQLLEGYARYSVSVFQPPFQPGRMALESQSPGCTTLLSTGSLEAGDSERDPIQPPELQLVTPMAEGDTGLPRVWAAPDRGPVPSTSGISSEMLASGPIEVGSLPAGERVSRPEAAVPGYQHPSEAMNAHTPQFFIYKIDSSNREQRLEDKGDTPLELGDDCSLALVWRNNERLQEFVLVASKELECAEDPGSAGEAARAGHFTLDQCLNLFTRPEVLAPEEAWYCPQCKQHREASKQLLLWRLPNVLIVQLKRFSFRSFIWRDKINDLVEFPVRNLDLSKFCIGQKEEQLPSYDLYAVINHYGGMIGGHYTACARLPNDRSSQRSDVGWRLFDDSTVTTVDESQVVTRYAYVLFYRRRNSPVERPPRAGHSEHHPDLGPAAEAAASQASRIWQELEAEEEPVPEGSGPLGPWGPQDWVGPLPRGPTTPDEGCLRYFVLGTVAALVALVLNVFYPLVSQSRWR
Method in brief: (§1)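 HEK293T lysate, 495 µg per sample in Tris/CHAPS/IGEPAL buffer with protease inhibitors, was treated in triplicate with fragment at 200 µM or vehicle for 3 h and then with Biotin-Ahx-Ub-VS at 0.5 µM final for 1 h. Labelled DUBs were NeutrAvidin-enriched, digested with LysC and trypsin, and run by diaPASEF LC-MS/MS. Spectronaut label-free quantities were global-median-normalised, and values are average log2 fragment/vehicle ratios by unpaired t-test on proteins with ≥2 unique peptides.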

[2] = target: USP24 (UniProt Q9UPU5)
Method in brief: as §1

[3] = target: T2, USP25 (UniProt Q9UHP3)
T2 sequence (whole entry): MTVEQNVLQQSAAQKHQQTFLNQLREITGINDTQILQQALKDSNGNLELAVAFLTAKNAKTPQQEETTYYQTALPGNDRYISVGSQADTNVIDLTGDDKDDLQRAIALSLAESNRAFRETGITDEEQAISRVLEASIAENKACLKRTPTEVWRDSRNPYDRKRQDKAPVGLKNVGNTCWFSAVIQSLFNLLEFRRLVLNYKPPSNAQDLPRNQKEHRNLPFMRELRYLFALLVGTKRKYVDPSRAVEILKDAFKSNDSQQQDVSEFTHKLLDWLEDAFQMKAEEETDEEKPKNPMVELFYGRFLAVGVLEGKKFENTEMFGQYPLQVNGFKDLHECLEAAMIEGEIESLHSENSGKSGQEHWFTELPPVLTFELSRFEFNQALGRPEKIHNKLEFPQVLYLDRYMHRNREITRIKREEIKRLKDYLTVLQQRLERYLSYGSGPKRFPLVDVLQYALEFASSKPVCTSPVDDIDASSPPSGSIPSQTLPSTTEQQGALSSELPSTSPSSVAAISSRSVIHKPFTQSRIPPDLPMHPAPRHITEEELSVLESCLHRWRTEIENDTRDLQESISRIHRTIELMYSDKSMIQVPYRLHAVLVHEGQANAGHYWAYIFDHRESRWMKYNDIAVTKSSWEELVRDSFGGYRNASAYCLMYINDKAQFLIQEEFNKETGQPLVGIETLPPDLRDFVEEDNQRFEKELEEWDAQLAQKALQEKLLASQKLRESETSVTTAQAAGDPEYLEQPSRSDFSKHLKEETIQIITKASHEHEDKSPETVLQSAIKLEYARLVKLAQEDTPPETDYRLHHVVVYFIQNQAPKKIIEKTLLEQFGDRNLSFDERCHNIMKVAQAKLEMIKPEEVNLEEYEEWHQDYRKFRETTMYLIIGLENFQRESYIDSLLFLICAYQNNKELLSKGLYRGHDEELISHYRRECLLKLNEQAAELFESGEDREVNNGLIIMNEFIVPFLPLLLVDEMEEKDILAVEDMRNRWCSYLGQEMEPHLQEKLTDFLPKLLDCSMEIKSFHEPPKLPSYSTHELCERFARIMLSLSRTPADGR
Method in brief: as §1

[4] = target: T3, USP28 (UniProt Q96RU2)
T3 sequence (whole entry): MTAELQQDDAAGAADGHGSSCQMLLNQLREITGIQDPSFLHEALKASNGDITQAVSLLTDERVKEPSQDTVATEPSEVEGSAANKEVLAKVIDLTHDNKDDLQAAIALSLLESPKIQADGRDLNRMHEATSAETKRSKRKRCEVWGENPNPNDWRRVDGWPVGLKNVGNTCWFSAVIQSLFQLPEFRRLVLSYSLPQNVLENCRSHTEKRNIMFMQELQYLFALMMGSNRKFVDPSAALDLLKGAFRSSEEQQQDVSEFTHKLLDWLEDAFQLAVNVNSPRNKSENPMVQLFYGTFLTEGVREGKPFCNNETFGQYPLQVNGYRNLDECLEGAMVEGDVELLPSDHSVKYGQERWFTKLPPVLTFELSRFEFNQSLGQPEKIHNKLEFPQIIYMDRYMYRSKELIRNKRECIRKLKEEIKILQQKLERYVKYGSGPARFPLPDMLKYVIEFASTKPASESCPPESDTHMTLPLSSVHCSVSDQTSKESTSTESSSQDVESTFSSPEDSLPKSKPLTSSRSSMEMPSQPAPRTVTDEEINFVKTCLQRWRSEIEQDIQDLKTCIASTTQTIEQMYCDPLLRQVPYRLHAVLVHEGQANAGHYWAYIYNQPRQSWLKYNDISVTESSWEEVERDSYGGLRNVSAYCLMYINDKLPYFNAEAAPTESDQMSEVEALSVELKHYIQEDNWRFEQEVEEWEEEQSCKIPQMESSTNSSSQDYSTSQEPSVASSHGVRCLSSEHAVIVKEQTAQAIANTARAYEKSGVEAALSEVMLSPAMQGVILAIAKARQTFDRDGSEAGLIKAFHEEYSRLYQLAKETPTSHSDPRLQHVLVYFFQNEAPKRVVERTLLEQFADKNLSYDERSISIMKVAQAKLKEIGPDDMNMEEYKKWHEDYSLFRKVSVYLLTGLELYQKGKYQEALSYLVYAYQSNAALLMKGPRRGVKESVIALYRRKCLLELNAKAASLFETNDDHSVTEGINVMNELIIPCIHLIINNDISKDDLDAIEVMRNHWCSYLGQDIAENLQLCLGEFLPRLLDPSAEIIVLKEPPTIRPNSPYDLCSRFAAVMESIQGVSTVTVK
Method in brief: as §1

Measured: log2 ratio of Biotin-Ahx-Ub-VS probe labelling

Chain of USP24 (Q9UPU5 whole entry): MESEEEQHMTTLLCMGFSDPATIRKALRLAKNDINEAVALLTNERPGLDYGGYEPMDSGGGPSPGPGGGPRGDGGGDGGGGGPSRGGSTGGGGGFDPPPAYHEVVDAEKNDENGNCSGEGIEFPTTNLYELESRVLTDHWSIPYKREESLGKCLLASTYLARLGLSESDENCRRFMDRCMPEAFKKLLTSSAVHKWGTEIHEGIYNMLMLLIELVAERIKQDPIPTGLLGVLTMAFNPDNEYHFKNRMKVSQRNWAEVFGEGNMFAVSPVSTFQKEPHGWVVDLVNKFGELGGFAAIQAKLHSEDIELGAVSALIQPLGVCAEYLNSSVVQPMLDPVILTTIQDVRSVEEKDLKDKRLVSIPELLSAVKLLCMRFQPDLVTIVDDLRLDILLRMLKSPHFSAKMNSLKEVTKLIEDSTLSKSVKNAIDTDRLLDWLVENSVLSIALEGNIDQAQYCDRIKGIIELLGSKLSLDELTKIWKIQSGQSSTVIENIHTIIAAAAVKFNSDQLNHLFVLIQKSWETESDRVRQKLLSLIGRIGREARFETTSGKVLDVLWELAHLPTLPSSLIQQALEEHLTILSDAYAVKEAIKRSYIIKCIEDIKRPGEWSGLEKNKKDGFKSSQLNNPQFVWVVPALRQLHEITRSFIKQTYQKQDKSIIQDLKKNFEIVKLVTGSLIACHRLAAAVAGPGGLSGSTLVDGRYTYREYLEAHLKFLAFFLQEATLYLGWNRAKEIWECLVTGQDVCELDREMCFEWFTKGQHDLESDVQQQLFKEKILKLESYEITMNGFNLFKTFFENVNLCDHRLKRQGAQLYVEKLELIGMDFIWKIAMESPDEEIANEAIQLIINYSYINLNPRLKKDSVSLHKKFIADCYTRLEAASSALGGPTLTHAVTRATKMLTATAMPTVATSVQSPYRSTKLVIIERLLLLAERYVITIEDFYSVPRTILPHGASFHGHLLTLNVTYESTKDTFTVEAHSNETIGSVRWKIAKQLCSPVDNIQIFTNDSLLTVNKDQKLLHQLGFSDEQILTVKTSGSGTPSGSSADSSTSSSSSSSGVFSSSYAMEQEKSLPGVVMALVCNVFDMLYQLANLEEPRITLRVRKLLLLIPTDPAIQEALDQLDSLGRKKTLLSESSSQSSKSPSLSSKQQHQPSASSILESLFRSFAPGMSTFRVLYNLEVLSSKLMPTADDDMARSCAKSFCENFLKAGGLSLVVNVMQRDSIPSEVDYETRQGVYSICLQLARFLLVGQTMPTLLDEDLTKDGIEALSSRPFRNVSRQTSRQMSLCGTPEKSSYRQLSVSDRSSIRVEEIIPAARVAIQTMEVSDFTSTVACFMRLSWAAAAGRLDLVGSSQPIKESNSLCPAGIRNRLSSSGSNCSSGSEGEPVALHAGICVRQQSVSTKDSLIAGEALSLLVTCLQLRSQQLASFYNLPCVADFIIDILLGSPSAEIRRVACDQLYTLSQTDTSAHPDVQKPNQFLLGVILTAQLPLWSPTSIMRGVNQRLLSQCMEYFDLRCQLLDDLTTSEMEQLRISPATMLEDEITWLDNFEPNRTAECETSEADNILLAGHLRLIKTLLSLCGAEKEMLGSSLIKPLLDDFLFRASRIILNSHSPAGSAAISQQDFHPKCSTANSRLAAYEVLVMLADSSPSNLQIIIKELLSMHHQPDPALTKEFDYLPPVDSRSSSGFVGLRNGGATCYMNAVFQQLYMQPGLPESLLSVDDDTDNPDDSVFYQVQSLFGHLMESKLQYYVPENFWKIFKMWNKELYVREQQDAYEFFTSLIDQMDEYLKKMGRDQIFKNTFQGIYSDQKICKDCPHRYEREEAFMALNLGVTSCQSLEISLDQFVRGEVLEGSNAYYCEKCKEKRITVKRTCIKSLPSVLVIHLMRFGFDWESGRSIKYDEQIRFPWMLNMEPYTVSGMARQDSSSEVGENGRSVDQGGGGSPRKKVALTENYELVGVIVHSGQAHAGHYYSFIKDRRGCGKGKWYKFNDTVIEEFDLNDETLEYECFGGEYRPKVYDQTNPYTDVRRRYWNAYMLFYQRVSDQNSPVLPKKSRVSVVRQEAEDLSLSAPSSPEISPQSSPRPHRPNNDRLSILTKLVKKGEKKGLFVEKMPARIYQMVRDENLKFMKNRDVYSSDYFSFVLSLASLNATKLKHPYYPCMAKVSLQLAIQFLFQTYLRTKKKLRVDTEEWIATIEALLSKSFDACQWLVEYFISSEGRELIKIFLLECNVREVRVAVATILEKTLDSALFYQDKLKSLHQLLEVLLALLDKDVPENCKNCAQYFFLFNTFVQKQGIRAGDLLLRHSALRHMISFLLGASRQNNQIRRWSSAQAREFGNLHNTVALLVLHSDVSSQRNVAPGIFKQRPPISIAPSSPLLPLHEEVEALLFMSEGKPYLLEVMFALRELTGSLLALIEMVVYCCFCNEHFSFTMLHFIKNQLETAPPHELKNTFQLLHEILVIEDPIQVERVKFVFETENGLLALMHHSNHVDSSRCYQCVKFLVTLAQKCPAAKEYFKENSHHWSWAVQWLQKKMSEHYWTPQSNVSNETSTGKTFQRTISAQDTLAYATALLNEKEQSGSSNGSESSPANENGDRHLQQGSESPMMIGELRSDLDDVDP

COCC[C@@H](NC(=O)CCl)c1ccccc1
inactive: [1] -0.0952 | [2] -0.153 | [3] -0.293 | [4] -0.388
